Results published in PubChem BioAssay (NCI).
About 83,000 compounds went through this panel and 20% of them were active in at least one assay; those are over-represented in the sample as a whole.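 Growth was measured after 48 h exposure to one concentration of compound in 96-well plates. Values under 10 count as active.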 Unmarked numbers belong to inactive results. Calls of active or inactive are those of the source.

These compounds were tested on HL-60(TB) leukemia (assay: NCI-60 one-dose screen, 48 h (100 = growth as untreated, 0 = no growth, -100 = all killed)). Conditions: 10 µM unless noted.

Compound | growth
CCOC(=O)C(C)(c1ccccc1)c1ccccc1 | 104%
Cn1c2ccccc2c2ccccc21 | 95.9%
CN(C)c1nc(-c2ccco2)n2nc(-c3ccc(Cl)cc3)cc2n1 | 90.8%
O=S(=O)(c1ccccc1)N1CCCc2ccccc21 | 103%
COc1cc2cc(NCc3cccc(Cl)c3)nc(C)c2cc1OC | 14.5%
O=S(=O)(NCCCNc1nccc(-c2c(-c3cccc(F)c3)nc3sccn23)n1)c1cccc(F)c1 | 40.5%
O=C1CS/C(=N/c2nnc(-c3ccc(O)cc3)s2)N1 | 98.8%
Cc1[nH]n(-c2ccccc2)c2nc3nncc3c(-c3ccc(Cl)cc3)c12 | 110%
COc1ccc(-c2cc(C(=O)Nc3ccc(C)cc3)nc3[nH]c(=O)sc23)cc1 | 51.8%
Cc1ccc(Cn2c(-c3nonc3N)nc3ccccc32)cc1 | 71.8%
CC(C)(C)CC(C)(C)NC(=O)Nc1ncccc1OCc1ccccc1 | 90.5%
C=C(C)[C@@H]1CC[C@]2(C(N)=O)CC[C@]3(C)[C@H](CC[C@@H]4[C@@]5(C)C/C(=C/c6cccnc6)[C@H](O)C(C)(C)[C@@H]5CC[C@]43C)[C@@H]12 | 0.0883% [100 µM] (active)
N=C(N)c1ccc(-c2ccc(-c3ccc(Cl)cc3Cl)o2)nc1 | -26.7% (active)
O=C1OC(c2ccc(-c3ccccc3)cc2)=C/C1=C/c1c2ccccc2cc2ccccc12 | 51%
O=c1[nH]nc(SC2CCCCC2)c(=O)[nH]1 | 108%
NC(CS/C(Cl)=C/Cl)C(=O)O (stereo not given) | 86.9%
Cn1cc(-c2nc(-c3c[nH]c4ccccc34)cs2)c2cccnc21 | 6.19% (active)
CN(C)CCCNc1nn2c(=O)c3ccccc3nc2c2ccccc12 | 26.9%
CN(C)c1ccc2cc(-c3nc4ccccc4s3)c(N)nc2c1 | 0.561% (active)
O=C1OC(N(Cc2ccc(Cl)cc2)c2ccccc2)c2ccccc21 (stereo not given) | 93.8%

Compound | growth
NC1=C(C/C(N)=N\O)C(c2ccccc2Cl)c2c(ccc3ccccc23)O1 (stereo not given) | 84.9%
CC(C)[C@H]1CCC2=C3CC[C@]45OC(=O)[C@@]6(CCC(C)(C)C[C@H]64)CC[C@@]5(C)[C@]3(C)CC[C@@]21C | 3.99% [100 µM] (active)
O=C(CSc1nnc2sc(Nc3cccc(Cl)c3)nn12)c1ccc(F)cc1 | 82.7%
O=c1[nH]c(-c2ccccc2)nc2sc3cc(O)ccc3c12 | -33.5% (active)
COC(=O)CNS(=O)(=O)c1ccc2c(c1)Cc1cc(S(=O)(=O)NCC(=O)OC)ccc1-2 | 98.5%
CC(=O)OC/C=C(/C)C[P+](c1ccccc1)(c1ccccc1)c1ccccc1 | 44.9%
Cc1ccc(-c2nc3nc(-c4ccc(Cl)cc4)nc(N4CCCNCC4)c3o2)cc1 | -67.6% (active)
NC(N)=N/N=C/c1ccccc1 | 99.5%
Cc1c(CC(=O)OCCO)cc(-c2ccc(Cl)cc2)n1-c1ccccc1 | 95.7%
N=C(N)c1ccc(-c2ccc(-c3ccc(F)cc3)s2)cc1 | -56.1% (active)
COC(=O)/C=C1\SC(=Nc2cccc(OC)c2)N(CCc2c[nH]c3ccccc23)C1=O | 22.2%
CCN1C(=O)/C(=C/C=C/N(C)c2ccccc2)SC1=S | 78.2%
O=C(/C=C/c1ccccc1)c1ccc(-n2cc(CN3CCN(c4cc5c(cc4F)c(=O)c(C(=O)O)cn5C4CC4)CC3)nn2)cc1 | 99.1%
COC(CC(F)F)c1cn(S(=O)(=O)c2ccc(C)cc2)c2ccccc12 (stereo not given) | 8.92% (active)
COC1=CC(=O)c2c(O)c3c(c(O)c2C1=O)CC(C)(O)OC3 (stereo not given) | -57.1% (active)
NNCCc1ccc(NC(=O)CCCc2ccc(/C=C/C(=O)NO)cc2)cc1 | 18.3%
Cc1cc([N+](=O)[O-])c(C)cc1C(=O)O | 107%
COc1ccc(N2C(=O)C3c4[nH]c5ccc(OCc6ccccc6)cc5c4C4CCC(C(C)C)CC4C3C2=O)cc1 (stereo not given) | 68.9%
Cc1cc(N)ccc1-c1ccc(N)cc1C | 84.6%
COc1cc([N+](=O)[O-])c2ncccc2c1O | 72.1%
